High-throughput results from PubChem BioAssay.
Most compounds without a hit are left out; they make up all but 2.2% or so of the library.
aSyn rescue = qHTS of alpha-syn Inhibitors. Potency, µM (top dose mostly 46.1 µM), inactives show top-dose growth rescue (activation), actives largely listed as activators. actives 0.14% (n = 370,000). Yeast expressing alpha-synuclein, growth rescue, BacTiter-Glo, 24 h. AID 652106, 2013; also: % of control where 0% means no effect; nearly all actives have a fitted effect of over 65% in size
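Readout is rescue of growth in alpha-synuclein-expressing yeast, so inhibitors of toxicity appear as activators. Growth after 24 hr at 30 deg C in galactose medium is quantified by luminescence.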
Mito fusion yeast = qHTS Assay for Small Molecule Inhibitors of Mitochondrial Division or Activators of Mitochondrial Fusion; S. cerevisiae fusion-defective mutant growth rescue, CellTiterGlo 48 h; Potency, µM (highest dose often 46.1 µM), for the others: at the highest dose growth rescue (activation), usual class: activators; actives 0.23% (n = 320,000); also: % of control where 0% means no effect; nearly all actives have a fitted effect of over 45% in size
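Temperature-sensitive fusion-defective S. cerevisiae (e.g. fzo1-1, mgm1-5) were grown with compound in YPEG medium (3% ethanol, 3% glycerol) for 48 hours at 37C. Growth rescue was measured as viability by CellTiterGlo luminescence after 10 minutes at ambient.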
Abeta rescue = qHTS for compounds that reverse cellular toxicity of Amyloid beta (A-beta) peptide in yeast: Primary Screen; yeast expressing A-beta42, growth rescue, OD600, 48 h; response scale: 0% DMSO, 100% iron-clioquinol control; Potency, µM (doses to about 46.1 µM), actives largely listed as activators; actives 0.063% (n = 410,000); also: nearly all actives have a fitted effect of over 55% in size
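Yeast growth medium received pinned compounds, then yeast cells expressing toxic A-beta were added; plates incubated at 30 C for 48 hr. Growth read as absorbance at 600 nm, normalized to DMSO and equimolar FeCl3 plus clioquinol controls.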
TDP43 rescue = qHTS of TDP-43 Inhibitors. TDP-43 expressing yeast growth rescue, BacTiter-Glo, 24 h. Potency, µM (top dose mostly 46.1 µM), inactives show at the highest dose growth rescue (activation), most hits filed as activators. actives 1.8% (n = 410,000). AID 652104, 2013; also: % of control where 0% means no effect; nearly all actives have a fitted effect of over 50% in size
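Galactose-induced TDP-43 yeast, OD600=0.02, compound pinned; 24 hr, 30 deg C; BacTiter-Glo luminescence for growth. Inhibitors of TDP-43 toxicity read as activators.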
FUS suppressor = qHTS for Suppressors of FUS Proteinopathy: Primary screen using FUS-linked yeast assay. S. cerevisiae FUS-expressing, growth rescue, OD600, 24 h. Potency, µM (titrated, usually from 76.6 µM), hits mostly activators. actives 0.24% (n = 390,000);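 also: plate controls were DMSO vehicle for no effect and reference control for full effect; nearly all actives have a fitted effect of over 55% in size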
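Restored growth of FUS-toxic S. cerevisiae, read as 600 nm absorbance after 24 h at 30C in galactose medium (starting OD 0.005). Controls CP55940 and DMSO.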
Starred values were filed as active, the others as inactive. Calls follow the shape of the dose curve; as a rule, active = well fitted curve in the direction sought with a large enough effect; inconclusive = small, poorly fitted or top-dose-only effect, or another doubt; inactive = no such curve, though single readings can be large; an effect the other way counts as inactive or inconclusive. Potency is read from the fitted curve at half-maximal effect.

Results for CNC(=O)NC(=O)CSc1cccc(C(F)(F)F)c1 ?
aSyn rescue: -3%; Mito fusion yeast: -2%; Abeta rescue: inactive; TDP43 rescue: 11%; FUS suppressor: inactive

What do the screens show for `CC(=O)Nc1ccc(-c2csc(NC(=O)c3ccc(C)o3)n2)cc1`?
aSyn rescue: -11%; Mito fusion yeast: 3%; Abeta rescue: inactive; TDP43 rescue: 24%; FUS suppressor: 28µM*

How did CCCCOc1ccc(C(=O)NC2CCCCN(Cc3ccccc3C)C2=O)cc1 (stereo not drawn) do in these assays?
FUS suppressor: inactive

Results for COc1cccc(CNC(=O)Cn2cc3c(n2)-c2c(oc(C(=O)N4CCOCC4)c2C)CC3)c1 ?
Abeta rescue: inactive; TDP43 rescue: inconclusive; FUS suppressor: inactive

How did Cc1ccc(-c2nnc(SCC(=O)Nc3ccc(F)cc3F)n2Cc2ccco2)cc1 do in these assays?
FUS suppressor: inactive

How did Cc1ccccc1C1CC(=O)Nc2ccc3ccccc3c21 (stereo not drawn) do in these assays?
Abeta rescue: inactive; TDP43 rescue: 2%; FUS suppressor: inactive

What do the screens show for `O=C(OCc1nc2scc(-c3ccccc3)c2c(=O)[nH]1)c1ccco1`?
aSyn rescue: 5%; Mito fusion yeast: -1%; Abeta rescue: inconclusive; TDP43 rescue: 35µM*; FUS suppressor: inactive

How did COc1cccc(-n2c(=O)c3cc(OC)c(OC)cc3n(CC(=O)Nc3ccccc3)c2=O)c1 do in these assays?
Abeta rescue: inactive; TDP43 rescue: -3%; FUS suppressor: inactive

What do the screens show for `O=C(c1cc(S(=O)(=O)N2CCN(c3ccccc3)CC2)ccc1Cl)N1CCCCCCC1`?
aSyn rescue: 17%; Mito fusion yeast: 14µM*; Abeta rescue: inactive; TDP43 rescue: 7%; FUS suppressor: inactive

Results for COc1cccc(CNc2nc3cc(-c4cscc4C)sc3c(=O)n2C)c1 ?
aSyn rescue: inconclusive; Abeta rescue: inactive; TDP43 rescue: 20µM*; FUS suppressor: inconclusive

What do the screens show for `NS(=O)(=O)c1ccc(S(=O)(=O)N2CCN(c3nc(-c4ccccc4)nc4ccccc34)CC2)cc1`?
aSyn rescue: -4%

Results for Cc1ccccc1NS(=O)(=O)c1ccc(C(=O)N2CCN(c3ccccc3O)CC2)cc1 ?
aSyn rescue: -1%; Mito fusion yeast: 5%; Abeta rescue: inactive; TDP43 rescue: 18%

How did CCOC(=O)c1ccc(NS(=O)(=O)c2ccc3[nH]c4c(c3c2)CCCCC4)cc1 do in these assays?
aSyn rescue: inconclusive; Abeta rescue: inactive; TDP43 rescue: 6%; FUS suppressor: inconclusive

How did Cc1ccc(-c2nnc(N3CCN(C(=O)COc4cccc(C)c4)CC3)c3ccccc23)cc1 do in these assays?
aSyn rescue: 0%; Mito fusion yeast: 13µM*; Abeta rescue: inactive; TDP43 rescue: 4%; FUS suppressor: inactive

How did Cc1ccc(C)c(OCCn2c(C3CC(=O)N(Cc4ccc(F)cc4)C3)nc3ccccc32)c1 (stereo not drawn) do in these assays?
Abeta rescue: inactive; TDP43 rescue: 35µM*; FUS suppressor: inconclusive

What do the screens show for `O=C(NCc1ccccc1)c1ccc2ccccc2n1`?
aSyn rescue: 0%; Mito fusion yeast: inconclusive; Abeta rescue: inactive; TDP43 rescue: 15%; FUS suppressor: inactive

Results for COc1ccc(S(=O)(=O)N(C)C[C@H]2Oc3ccc(NS(=O)(=O)c4ccccc4)cc3C(=O)N([C@H](C)CO)C[C@@H]2C)cc1 ?
aSyn rescue: 0%; Abeta rescue: inactive; TDP43 rescue: 4%; FUS suppressor: 18µM*

What do the screens show for `CC(C)C(=O)N[C@H]1[C@H](O)CCC[C@]12C(=O)N(Cc1ccccc1)c1ccccc12`?
FUS suppressor: inactive

How did COc1ccc(Nc2nc3cc(-c4ccsc4)sc3c(=O)n2C)cc1OC do in these assays?
aSyn rescue: 16%; Abeta rescue: inactive; TDP43 rescue: inconclusive; FUS suppressor: 28µM*

What do the screens show for `Clc1ccc(C2=Nn3c(nnc3-c3n[nH]c4c3CCC4)SC2)cc1`?
aSyn rescue: -4%; Mito fusion yeast: 13%; Abeta rescue: inactive; TDP43 rescue: -12%; FUS suppressor: inactive

What do the screens show for `CCn1nc(NS(=O)(=O)c2cccc3nonc23)c2cc3ccc(C)cc3nc21`?
aSyn rescue: -21%; Mito fusion yeast: -2%; Abeta rescue: inactive; TDP43 rescue: -3%; FUS suppressor: inactive

What do the screens show for `Cc1sc2ncnc(Sc3ccccc3C(=O)Nc3ccc(C#N)cc3)c2c1C`?
aSyn rescue: 9%; Mito fusion yeast: 13µM*; Abeta rescue: inactive; TDP43 rescue: inconclusive; FUS suppressor: inconclusive
